Results from PubChem BioAssay AID1159580 (chemical genetic matrix, 2015).
Values joined by “and” are separate entries in the source; they are usually repeats but may differ in a detail not shown here. Identical values can stand only once. The campaign covered roughly 5,500 compounds. About 2,000 (36%) were called active. Not shown: some 18% with an inconclusive outcome. Cut-off read from the data, not from the text of the source: active = normalized growth mostly below about 0.91 (no sharp cut-off); inconclusive = no clear call, values can overlap the other calls; inactive = mostly above about 0.92. The list shows a part of the results.

Experiment: chemical genetic growth profiling, strain panel (AID 1159580);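 note: tested at 20 µM; growth read once vehicle control cultures reached saturation at 30 °C; 1 = growth at the plate median or of vehicle wells; lower values mean less growth of the strain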
Settings: S. cerevisiae deletion strains, growth OD

Measured: normalized growth

O[N+]1=CC=CCC1=S.On1ccccc1=S.[Zn]
active: locus YAL013W, strain DEP1, stronger effect = lower value 0.0588 | locus YAL021C, strain ccr4, stronger effect = lower value 0.0689 | locus YAL026C, strain drs2, stronger effect = lower value 0.0618 | locus YAL030W, strain snc1, stronger effect = lower value 0.0584 | locus YBL061C, strain skt5, stronger effect = lower value 0.0681 | locus YBR009C, strain hhf1, stronger effect = lower value 0.0728 | locus YBR021W, strain FUR4, stronger effect = lower value 0.0965 | locus YBR023C, strain chs3, stronger effect = lower value 0.0675 | locus YBR171W, strain sec66, stronger effect = lower value 0.0802 | locus YBR229C, strain ROT2, stronger effect = lower value 0.052 | locus YBR231C, strain swc5, stronger effect = lower value 0.0683 | locus YBR279W, strain paf1, stronger effect = lower value 0.0672 | locus YCL011C, strain gbp2, stronger effect = lower value 0.0581 | locus YCL016C, strain dcc1, stronger effect = lower value 0.0685 | locus YCL029C, strain bik1, stronger effect = lower value 0.0621 | locus YCL061C, strain MRC1, stronger effect = lower value 0.0686 | locus YCL069W, strain vba3, stronger effect = lower value 0.0611 | locus YCR088W, strain abp1, stronger effect = lower value 0.0601 | locus YDL005C, strain med2, stronger effect = lower value 0.081 | locus YDL035C, strain GPR1, stronger effect = lower value 0.0513 | locus YDL040C, strain nat1, stronger effect = lower value 0.061 | locus YDL074C, strain BRE1, stronger effect = lower value 0.0852 | locus YDL101C, strain DUN1, stronger effect = lower value 0.0624 | locus YDL185W, strain tfp1, stronger effect = lower value 0.0604 | locus YDL192W, strain arf1, stronger effect = lower value 0.0611 | locus YDR001C, strain nth1, stronger effect = lower value 0.0598 | locus YDR069C, strain doa4, stronger effect = lower value 0.0662 | locus YDR101C, strain arx1, stronger effect = lower value 0.0573 | locus YDR137W, strain rgp1, stronger effect = lower value 0.0942 | locus YDR150W, strain NUM1, stronger effect = lower value 0.0564 | locus YDR159W, strain sac3, stronger effect = lower value 0.104 | locus YDR162C, strain NBP2, stronger effect = lower value 0.0519 | locus YDR195W, strain ref2 0.122 | locus YDR297W, strain sur2, stronger effect = lower value 0.0587 | locus YDR318W, strain mcm21, stronger effect = lower value 0.0644 | locus YDR334W, strain swr1, stronger effect = lower value 0.0636 | locus YDR335W, strain msn5, stronger effect = lower value 0.0604 | locus YDR388W, stronger effect = lower value 0.0563 | locus YDR392W, strain spt3, stronger effect = lower value 0.102 | locus YDR502C, strain sam2, stronger effect = lower value 0.0617 | locus YEL003W, strain gim4, stronger effect = lower value 0.0591 | locus YEL037C, strain rad23, stronger effect = lower value 0.0593 | locus YEL061C, strain CIN8 (second series), stronger effect = lower value 0.0642 | locus YEL061C, strain CIN8, stronger effect = lower value 0.0538 | locus YER015W, strain faa2, stronger effect = lower value 0.0649 | locus YER016W, strain bim1, stronger effect = lower value 0.0653 | locus YER110C, stronger effect = lower value 0.0752 | locus YER111C, strain swi4, stronger effect = lower value 0.0747 | locus YER155C, strain BEM2 (second series), stronger effect = lower value 0.0952 | locus YER155C, strain BEM2, stronger effect = lower value 0.0682 | locus YER167W, strain BCK2, stronger effect = lower value 0.0543 | locus YFR010W, strain ubp6, stronger effect = lower value 0.0685 | locus YGL078C, strain dbp3, stronger effect = lower value 0.0615 | locus YGL086W, strain mad1, stronger effect = lower value 0.0569 | locus YGL167C, strain pmr1, stronger effect = lower value 0.0764 | locus YGL173C, strain kem1, stronger effect = lower value 0.0718 | locus YGL227W, strain vid30, stronger effect = lower value 0.0622 | locus YGL240W, strain doc1, stronger effect = lower value 0.0817 | locus YGL248W, strain PDE1, stronger effect = lower value 0.0522 | locus YGL253W, strain hxk2, stronger effect = lower value 0.0558 | locus YGR078C, strain PAC10, stronger effect = lower value 0.0545 | locus YGR135W, strain pre9, stronger effect = lower value 0.0622 | locus YGR252W, strain gcn5, stronger effect = lower value 0.164 | locus YHR013C, strain ard1, stronger effect = lower value 0.117 | locus YHR027C, strain rpn1, stronger effect = lower value 0.0678 | locus YHR030C, strain SLT2, stronger effect = lower value 0.0537 and 0.0956 | locus YHR079C, strain IRE1 (second series), stronger effect = lower value 0.0577 | locus YHR079C, strain IRE1, stronger effect = lower value 0.111 | locus YHR094C, strain hxt1, stronger effect = lower value 0.0579 | locus YHR129C, strain ARP1, stronger effect = lower value 0.0604 | locus YHR142W, strain chs7, stronger effect = lower value 0.0777 | locus YHR200W, strain rpn10, stronger effect = lower value 0.0589 | locus YIL066C, strain RNR3, stronger effect = lower value 0.0511 | locus YIL073C, strain SPO22, stronger effect = lower value 0.113 | locus YIL125W, strain kgd1, stronger effect = lower value 0.0608 | locus YIR030C, strain dcg1, stronger effect = lower value 0.0598 | locus YJL092W, strain hpr5, stronger effect = lower value 0.0603 | locus YJL095W, strain BCK1 (second series), stronger effect = lower value 0.0629 | locus YJL095W, strain BCK1, stronger effect = lower value 0.0641 and 0.0953 | locus YJL115W, strain asf1, stronger effect = lower value 0.0768 | locus YJL129C, strain trk1, stronger effect = lower value 0.0933 | locus YJL134W, strain LCB3, stronger effect = lower value 0.0509 | locus YJL154C, strain vps35, stronger effect = lower value 0.064 | locus YJL164C, strain tpk1, stronger effect = lower value 0.0692 | locus YJL166W, strain qcr8, stronger effect = lower value 0.0996 | locus YJL168C, strain set2, stronger effect = lower value 0.0599 | locus YJL187C, strain SWE1 (second series), stronger effect = lower value 0.0508 | locus YJL187C, strain SWE1, stronger effect = lower value 0.0629
